Experimental findings from the supplement of paper PMC6609913 are described below.

Counter-ions that a name gives are not always drawn. ± gives the standard deviation of the averaged measurements. The full ranking holds about 1,300 compounds; the median of “normalised cell viability” is about 1, and the lowest 2% start at about 0.15. This excerpt belongs to a sample that is enriched for the lowest values.

The test system of this assay is V-C8 + BRCA2 (BRCA2-proficient hamster cells). Briefly: normalised cell viability (fraction of plate median); higher = more viable cells (less toxic). The settings on record: 5 µM. The method, boiled down:
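Hamster V-C8 cells with and without restored BRCA2 were exposed in 96-well plates to library drugs at 5 μM for 3 days (screen 1) or 6 days (screen 2). Cell viability was scored by resazurin assay, then median-plate normalised, averaging triplicate wells.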

Consider `COc1ccc(CCN2CCC(Nc3nc4ccccc4n3Cc3ccc(F)cc3)CC2)cc1` [Astemizole], for which the normalised cell viability runs as follows: (treatment time: 3 days) 0.118 ± 0.0065; (treatment time: 6 days) 0.102 ± 0.0063.

On to `Fc1ccc(C(OCCN2CCN(CCCc3ccccc3)CC2)c2ccc(F)cc2)cc1`, for which the normalised cell viability came to 0.18 ± 0.0028 (treatment time: 3 days) and 0.191 ± 0.0064 (treatment time: 6 days).

In the case of `O=C(CCCN1CCC2(CC1)C(=O)NCN2c1ccccc1)c1ccc(F)cc1` [Spiperone], the normalised cell viability runs as follows: (treatment time: 3 days) 1.07 ± 0.04; (treatment time: 6 days) 0.997 ± 0.072.

`C[C@]12C[C@H]3S[C@H]3C[C@@H]1CC[C@@H]1[C@@H]2CC[C@]2(C)[C@@H](O)CC[C@@H]12` [Epitiostanol]: the normalised cell viability by setting is: (treatment time: 3 days) 1.02 ± 0.019; (treatment time: 6 days) 1.05 ± 0.022.

As to `CCC(=O)O[C@@](Cc1ccccc1)(c1ccccc1)[C@@H](C)CN(C)C` [Levopropoxyphene napsylate], the normalised cell viability worked out at 0.979 ± 0.083 (treatment time: 3 days) and 1.058 ± 0.0096 (treatment time: 6 days).

Regarding `C=C1CC[C@@]2(O)[C@H]3Cc4ccc(O)c5c4[C@@]2(CCN3CC2CC2)[C@H]1O5` [Nalmefene hydrochloride], the normalised cell viability reads like this: (treatment time: 3 days) 1 ± 0.043; (treatment time: 6 days) 1.07 ± 0.15.

With `C=C1[C@@H]2CC[C@H]3[C@]4(C)C[C@H](O[C@@H]5O[C@H](CO)[C@@H](OS(=O)(=O)O)[C@H](OS(=O)(=O)O)[C@H]5OC(=O)CC(C)C)C[C@@H](C(=O)O)[C@H]4CC[C@]3(C2)[C@@H]1O` [Atractyloside potassium salt], the normalised cell viability (treatment time: 3 days) was 1.08 ± 0.093 and the normalised cell viability (treatment time: 6 days) is 1.15 ± 0.031.

On to `C[C@@H]1C[C@@H]([C@H](O)CC2CC(=O)NC(=O)C2)C(=O)[C@@H](C)C1` [Cycloheximide], for which the normalised cell viability amounted to 0.146 ± 0.008 (treatment time: 3 days) and 0.138 ± 0.016 (treatment time: 6 days).

As to `CC(C)(N)Cc1ccccc1` [Phentermine hydrochloride], the normalised cell viability is, setting by setting: (treatment time: 3 days) 1 ± 0.041; (treatment time: 6 days) 0.995 ± 0.023.

Consider `CCC(=O)O[C@H]1CC[C@H]2[C@@H]3CCC4=CC(=O)CC[C@]4(C)[C@H]3CC[C@]12C` [Testosterone propionate], for which the normalised cell viability (treatment time: 3 days) worked out at 0.906 ± 0.085 and the normalised cell viability (treatment time: 6 days) is 1 ± 0.1.

On to `CC(C)[N+](C)(CCC(C(N)=O)(c1ccccc1)c1ccccc1)C(C)C` [Isopropamide iodide], for which the normalised cell viability was 1.04 ± 0.062 (treatment time: 3 days) and 1.02 ± 0.11 (treatment time: 6 days).

Turning to `C[C@]12CC[C@H](O)C[C@H]1CC[C@@H]1[C@@H]2C[C@@H](O)[C@]2(C)[C@@H](C3=CC(=O)OC3)CC[C@]12O` [Digoxigenin], the normalised cell viability (treatment time: 3 days) was 0.962 ± 0.11 and the normalised cell viability (treatment time: 6 days) stood at 0.986 ± 0.056.

For `C[C@@H]1CC[C@H]2[C@@H](C)C(=O)O[C@@H]3O[C@@]4(C)CC[C@@H]1[C@]32OO4` [Artemisinin], the normalised cell viability runs as follows: (treatment time: 3 days) 0.794 ± 0.024; (treatment time: 6 days) 0.87 ± 0.095.

Turning to `CC(CCc1ccccc1)NC(C)C(O)c1ccc(O)cc1` (stereo not given) [Nylidrin], the normalised cell viability came out at 1.02 ± 0.0065 (treatment time: 3 days) and 1.02 ± 0.051 (treatment time: 6 days).

On to `C[CH2][Hg][S]c1ccccc1C(=O)[O-].[Na+]` [Thimerosal], for which the normalised cell viability is 0.106 ± 0.0062 (treatment time: 3 days) and 0.118 ± 0.007 (treatment time: 6 days).

As to `CN1[C@@H]2CC[C@H]1C[C@@H](OC(=O)C(CO)c1ccccc1)C2` (stereo not given in full) [Atropine sulfate monohydrate], the normalised cell viability came to 0.925 ± 0.033 (treatment time: 3 days) and 0.988 ± 0.053 (treatment time: 6 days).

On to `CO[C@]12C[C@@H](COC(=O)c3cncc(Br)c3)CN(C)[C@@H]1Cc1cn(C)c3cccc2c13` [Nicergoline], for which the normalised cell viability reads like this: (treatment time: 3 days) 0.81 ± 0.019; (treatment time: 6 days) 0.926 ± 0.01.

Take `CC[C@@]1(O)C(=O)OCc2c1cc1n(c2=O)Cc2cc3ccccc3nc2-1` [Camptothecine (S,+)]: the normalised cell viability (treatment time: 3 days) worked out at 0.142 ± 0.014 and the normalised cell viability (treatment time: 6 days) stood at 0.124 ± 0.012.

With `CNCC(O)c1ccc(O)cc1` (racemic) [(+,-)-Synephrine], the normalised cell viability came out at 1.01 ± 0.085 (treatment time: 3 days) and 1.01 ± 0.022 (treatment time: 6 days).

Turning to `COc1ccc2c(c1)[C@]13CCCC[C@@H]1[C@H](C2)N(C)CC3` [Dextromethorphan hydrobromide monohydrate], the normalised cell viability runs as follows: (treatment time: 3 days) 1.13 ± 0.078; (treatment time: 6 days) 1.02 ± 0.054.

Consider `CN1[C@@H]2CC[C@H]1C[C@@H](OC1c3ccccc3CCc3ccccc31)C2` [Deptropine citrate], for which the normalised cell viability came out at 0.931 ± 0.016 (treatment time: 3 days) and 0.869 ± 0.065 (treatment time: 6 days).

Take `CCC(C)C1O[C@]2(C=C[C@@H]1C)C[C@@H]1CC(C/C=C(\C)[C@@H](OC3C[C@H](OC)[C@@H](OC4C[C@H](OC)[C@@H](O)[C@H](C)O4)[C@H](C)O3)[C@@H](C)/C=C/C=C3\COC4[C@H](O)C(C)=CC(C(=O)O1)[C@]34O)O2` (stereo not given in full) [Avermectin B1a]: the normalised cell viability (treatment time: 3 days) was 0.303 ± 0.021 and the normalised cell viability (treatment time: 6 days) worked out at 0.193 ± 0.025.

On to `NCCC(O)C(=O)NC1CC(N)C(OC2OC(CN)C(O)[C@H](O)[C@@H]2N)[C@H](OC2O[C@H](CO)[C@@H](O)[C@@H]2O)[C@@H]1O` (stereo not given in full) [Butirosin disulfate salt], for which the normalised cell viability was 0.979 ± 0.026 (treatment time: 3 days) and 0.868 ± 0.3 (treatment time: 6 days).

With `CCCC(C)(COC(N)=O)COC(=O)NC(C)C` (stereo not given) [Carisoprodol], the normalised cell viability came out at 0.992 ± 0.042 (treatment time: 3 days) and 1.09 ± 0.04 (treatment time: 6 days).

Take `CC(=O)NC1CCSC1=O` (racemic) [N-Acetyl-DL-homocysteine Thiolactone]: the normalised cell viability is 1.05 ± 0.096 (treatment time: 3 days) and 1.06 ± 0.11 (treatment time: 6 days).

In the case of `CN1CCC2(C)c3cc(O)ccc3N(C)C12` (single isomer, unassigned; (-)) [(-)-Eseroline fumarate salt], the normalised cell viability came out at 0.694 ± 0.028 (treatment time: 3 days) and 0.769 ± 0.015 (treatment time: 6 days).

Take `CCCCCC[C@H]1C(=O)O[C@H](C)[C@H](NC(=O)c2cccc(NC=O)c2O)C(=O)O[C@@H](C)[C@@H]1OC(=O)CC(C)C` [Antimycin A]: the normalised cell viability worked out at 0.148 ± 0.012 (treatment time: 3 days) and 0.124 ± 0.011 (treatment time: 6 days).

Consider `OC(c1ccccc1)(c1ccccc1)C1CCNCC1` [Azacyclonol], for which the normalised cell viability (treatment time: 3 days) is 0.985 ± 0.041 and the normalised cell viability (treatment time: 6 days) worked out at 1.03 ± 0.042.

With `COc1cc([C@@H]2c3cc4c(cc3[C@H](O)[C@H]3COC(=O)[C@H]23)OCO4)cc(OC)c1OC` [Podophyllotoxin], the normalised cell viability is, setting by setting: (treatment time: 3 days) 0.143 ± 0.0046; (treatment time: 6 days) 0.136 ± 0.016.

Regarding `NCC(CC(=O)O)c1ccc(Cl)cc1` (racemic) [Baclofen (R,S)], the normalised cell viability amounted to 0.897 ± 0.079 (treatment time: 3 days) and 0.956 ± 0.083 (treatment time: 6 days).
